Shown are actives, neighbours in structure and some others; about 5.2% of the full set was active somewhere.
Sfp inh – Sfp phosphopantetheinyl transferase inhibition; Biochemical Sfp PPTase activity, qHTS; 3.5% of 310,000 active; Q9F4F7; Potency, µM, for the others: largest response in the series, negative = inhibition, actives largely listed as inhibitors;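 also: the enzyme is Sfp with the accession as filed and its product quenches rhodamine fluorescence; 0% = enzyme reaction without inhibitor and -100% = no enzyme wells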
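Reaction rates are the 30-min fluorescence difference (ex 525, em 598 nm) in wells containing 15 nM Sfp, 5 uM rhodamine-CoA and 12.5 uM BHQ-2-YbbR at pH 7.6 with 10 mM MgCl2.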
TrxR1 inh – inhibitors of rat thioredoxin reductase 1. recombinant rTrxR1, NADPH fluorescence consumption, selenite substrate. Potency, µM (top dose mostly 114 µM), inactives show at the highest dose activity change, negative = inhibition, usual class: inhibitors. 1% of 390,000 active; also: nearly all actives have a fitted effect of over 65% in size
Target sequence (O89049 whole entry, looked up): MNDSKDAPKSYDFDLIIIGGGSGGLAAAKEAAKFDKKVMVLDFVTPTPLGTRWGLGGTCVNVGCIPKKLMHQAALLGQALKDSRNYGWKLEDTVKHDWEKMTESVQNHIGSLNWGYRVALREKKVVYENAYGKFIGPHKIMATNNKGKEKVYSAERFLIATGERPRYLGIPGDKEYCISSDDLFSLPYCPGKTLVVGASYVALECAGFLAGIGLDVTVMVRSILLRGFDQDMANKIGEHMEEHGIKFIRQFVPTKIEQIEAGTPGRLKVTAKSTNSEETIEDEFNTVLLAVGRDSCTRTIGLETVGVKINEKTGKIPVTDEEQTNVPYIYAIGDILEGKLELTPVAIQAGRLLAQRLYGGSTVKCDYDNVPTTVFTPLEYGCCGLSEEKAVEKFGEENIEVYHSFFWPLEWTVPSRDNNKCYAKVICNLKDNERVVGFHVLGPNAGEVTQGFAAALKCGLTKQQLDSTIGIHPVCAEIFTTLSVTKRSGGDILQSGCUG
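Rat TrxR1 (90 nM in the dispensed reagent) was pre-reduced with 400 uM NADPH for 5 min at room temperature, then incubated with compound for 15 min. After 400 uM selenite was added, NADPH fluorescence (Ex 340/Em 450 nm) was followed for 8 min.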
TrxR1 substrate – is turned over as a substrate by rat TrxR1. O89049. purified TrxR1 substrate turnover, NADPH consumption readout. Potency, µM (top dose mostly 114 µM), for the others: at the highest dose activity change, negative = substrate turnover. 0.01% of 390,000 active. AID 588456; also: nearly all actives have a fitted effect of over 50% in size
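Rat TrxR1, dispensed at 90 nM, was prereduced with 400 uM NADPH (final) for 5 min at ~22 deg C, then incubated with compound 15 min before 400 uM selenite. A first-read NADPH fluorescence drop versus no-compound background flagged substrates.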
PLK1 PBD inh – PLK1 (human) polo-box domain binding inhibition; 2.8% of 360,000 active; AID 720504; Plk1 PBD binding of FITC phosphopeptide, fluorescence polarization; P53350; Potency, µM, for inactives: max response, negative = inhibition, hits mostly inhibitors; also: series mostly up to about 57 µM; nearly all actives have a fitted effect of over 65% in size
VDR inh – inhibitors of human vitamin D receptor. P11473. VDR-SRC2-3 peptide fluorescence polarization, 2 h. Potency, µM, for the others: max response, negative = inhibition, hits mostly inhibitors. 0.93% of 400,000 active. AID 504847
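Measured by FP: displacement of SRC2-3 coactivator peptide from VDR by library compounds, following a two-hour ambient incubation.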
mIDH1 inhibitor – inhibitors of human mutant IDH1 R132H; IDH1-R132H enzyme, NADPH consumption, diaphorase/resazurin fluorescence; Potency, µM (titrated, usually from 76.6 µM), for inactives: at the top dose activity change, negative = inhibition, usual class: inhibitors; AID 602179; O75874; 0.093% of 390,000 active; also: nearly all actives have a fitted effect of over 65% in size
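IDH1-R132H (0.5 ug/mL) preincubated 30 min with compound, then NADPH (0.016 mM) and alpha-KG (2 mM) added; 80 min at RT, pH 7.5. Remaining NADPH coupled via diaphorase/resazurin to fluorescence (540/590 nm); concentration-response curves normalized to no-enzyme control.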
An asterisk follows results filed as active; ? = inconclusive; . = no result given; ! = repeats disagree; [ ] = remark or other dose. Calls follow the shape of the dose curve; as a rule, active = well fitted curve in the direction sought with a large enough effect; inconclusive = small, poorly fitted or top-dose-only effect, or another doubt; inactive = no such curve, though single readings can be large; an effect the other way counts as inactive or inconclusive. Unless noted, % is scaled to controls: 0 for no effect and ±100 for the full control effect; potency is read from the fitted curve at half-maximal effect.

SMILES	Sfp inh	TrxR1 inh	TrxR1 substrate	PLK1 PBD inh	VDR inh	mIDH1 inhibitor
COc1cc2c(c3oc4cccc(O)c4c(=O)c13)C1C=CO[C@@H]1O2 (stereo not given in full)	1%	.	.	.	0%	.
CCOP1(=O)C=C(Sc2ccc([N+](=O)[O-])cc2[N+](=O)[O-])C(C)(C)O1 (stereo not given)	.	14µM*	-16%	?	-15%	2%
C/C1=C\[C@@H](C)C/C=C/[C@H]2[C@@H]3O[C@]3(C)[C@@H](C)[C@H]3[C@H](Cc4c[nH]c5ccccc45)NC(=O)[C@]32C(=O)/C=C/C(=O)[C@@H]1O	13µM*	?	2%	?	?	-4%
c1ccc(CN2CCCC3(CCNCC3)C2)cc1	-14%	.	.	.	?	.
Cc1ccc(N2C(=O)NC(=O)/C(=C\c3ccsc3)C2=O)cc1C	50µM*	.	.	.	.	.
COC(=O)[C@@H]1C[C@H]2CC[C@H](O)C[C@H]2N1CC1CC1	2%	.	.	.	.	.
COP(=S)(OC)Oc1ccc([N+](=O)[O-])c(C)c1	?	.	.	.	22µM*	.
COc1cc2c3cc1Oc1cc(ccc1O)C[C@@H]1c4c(cc(OC)c(O)c4Oc4cccc(c4)C[C@H]3N(C)CC2)CC[N+]1(C)C	-17%	.	.	.	1%	.
Cc1ccc(CCNC(=O)C2CCCN(Cc3nc(-c4cccc(Cl)c4)oc3C)C2)cc1 (stereo not given)	.	?	-3%	.	89µM*	3%
COc1ccc(C(=O)NC(=S)N2C[C@H]3C[C@H](C2)c2cccc(=O)n2C3)cc1OC	?	?	6%	-10%	5%	1%
Cc1cccc(-n2c(O)c(C)c(=O)[nH]c2=S)c1	13%	-18%	-2%	12µM*	-26%	0%
Clc1ccc(C2=CCC[C@H]3CC[C@@H]2N3)cn1	-16%	.	.	.	?	.
CC(=O)c1ccc2c(c1)C1C(Cl)C(Sc3ccccc3[N+](=O)[O-])CC1C(C(=O)O)N2 (stereo not given)	56µM*	?	-18%	27µM*	-1%	?
COC(=O)[C@]1(C)CC[C@@]2(C)CC[C@@]3(C)C4=CCc5c(cc(O)c(O)c5C)[C@]4(C)CC[C@@]3(C)C2C1 (stereo not given in full)	-24%	.	.	.	28µM*	.
Cc1ccc(N2C(=O)/C(=C/N3CCN(C(=O)c4ccco4)CC3)C(=O)NC2=S)cc1C	45µM*	-33%	-10%	24µM*	-11%	-2%
CN1C[C@@H](C(=O)N[C@@]2(C)O[C@]3(O)C4CCCN4C(=O)[C@@H](Cc4ccccc4)N3C2=O)C=C2c3cccc4[nH]cc(c34)C[C@@H]21 (stereo not given in full)	-31%	.	.	.	14µM*	.
N#CC(C#N)=NNc1ccc([N+](=O)[O-])cc1	9%	22µM*	?	6%	?	0%
CN(N)N=Nc1nc2c([nH]1)c(=O)n(C)c(=O)n2C	18µM*	40%[57.1 µM]	14%[57.1 µM]	-28%	-17%	5%
C[C@H](NC(=O)[C@@H](N)Cc1ccc(O)cc1)C(=O)N[C@@H](Cc1ccccc1)C(=O)NCC(=O)N[C@@H](Cc1ccc(O)cc1)C(=O)N1CCC[C@H]1C(=O)N[C@@H](CO)C(N)=O	21%	.	.	.	2%	.
O=C(O)CNC(=O)C(CS)Cc1ccccc1 (stereo not given)	0.79µM*	17%[57.1 µM]	15%[57.1 µM]	-1%	-9%	39%
COC(=O)[C@H]1[C@@H](c2ccccc2)[C@@]2(c3ccccc3)Oc3ccccc3[C@@]1(O)[C@@H]2O	6%	.	.	.	.	.
COC(=O)Cn1cc(/C=C2\C(=O)NC(=O)N(c3ccc(OC)cc3)C2=O)c2ccccc21	-23%	-16%[57.1 µM]	27%[57.1 µM]	?	-9%	10%
O=c1[nH]c(=S)n(-c2cccc(Cl)c2)c(O)c1/C=N/N1CCOCC1	-13%	?	-19%	-8%	4%	-4%
CN(C)c1ccc(NC(=O)CN2C(=O)CN=C(c3ccccc3)c3cc(Cl)ccc32)cc1	79µM*	0%	-8%	-5%	8%	17%
Cc1ncc(CN2CCCC(C(=O)c3cccc(Cl)c3)C2)s1 (stereo not given)	17%	15%[11.4 µM]	9%[11.4 µM]	-5%	-7%	6%
SMILES	Sfp inh	TrxR1 inh	TrxR1 substrate	PLK1 PBD inh	VDR inh	mIDH1 inhibitor
Cn1ccnc1P(=S)(c1nccn1C)c1nccn1C	50µM*	-2%	4%	-3%	-17%	0%
CCOP(=O)(CCP(=O)(OCC)OCC)OCC.C[CH2][Sn]([Cl])([Cl])[CH2]C	.	-80%[57.1 µM]	13%[57.1 µM]	8.4µM*	?	1%
Cc1cc(=O)oc2c3c(cc(OCC(=O)N4CCC[C@H]4C(=O)O)c12)OC(C)(C)CC3	11%	?	743%	3%	-16%	11%
N#CCCn1cc(C(=O)NCc2ccccc2)c(-c2ccccc2)n1	7%	12%[57.1 µM]	10%[57.1 µM]	-8%	10%	17%
CC(C)OC(=O)C(O)(c1ccc(Cl)cc1)c1ccc(Cl)cc1	-2%	.	.	.	-2%	.
Cc1cc(C)cc(N2C(=O)NC(=O)/C(=C\c3cccn3-c3ccccc3)C2=O)c1	-4%	-31%	-9%	2.1µM*	-8%	12%
C/C(=C/CCC(C)[C@H]1CC[C@@]2(C)C3=C(CC[C@]12C)[C@@]1(C)CCC(=O)C(C)(C)[C@@H]1CC3)C(=O)O (stereo not given in full)	3%	-11%	-9%	13µM*	?	-16%
NC(N)=N/N=C/c1cn(-c2ccccc2)nc1-c1cccs1	79µM*	3%	-1%	1%	8%	8%
O=C1NC(=S)N(c2ccc(F)cc2)C(=O)/C1=C/c1ccccc1O	-14%	?	8%	-29%	-30%	-6%
CCOP(=S)(OCC)Oc1ccc(Cl)cc1Cl	?	.	.	.	50µM*	.
O=C(Nc1cccc(F)c1)N1CCC2(CC1)CCN(C(=O)Oc1ccccc1)CC2	15%	.	.	.	7%	.
CN(C(=O)Cc1ccc(Cl)c(Cl)c1)[C@H](CN1CCCC1)c1ccccc1	-2%	.	.	.	?	.
C(=C/c1ccccc1)/CN1CCN(CCOC(c2ccccc2)c2ccccc2)CC1	?	.	.	.	-7%	.
c1ccc(N2CCCC3(CCNCC3)C2)cc1	1%	.	.	.	?	.
CCOP(=O)(OCC)C(O)c1cccc([N+](=O)[O-])c1 (stereo not given)	23%	-77%[57.1 µM]	0%	1%	35%	3%
O=C1NC(=O)N(Cc2ccc(F)cc2)C(=O)/C1=C\c1ccc(N2CCCC2)cc1	?	-71%	9%[57.1 µM]	1.5µM*	79µM*	-3%
Cc1cc(/C=C2/C(=O)NC(=O)N(c3ccc(Br)cc3)C2=O)c(C)n1C	6%	7%[57.1 µM]	5%[57.1 µM]	-6%	23%	-1%
CCOC(=O)[C@]12Cc3c(cc(OC)c(OC)c3OC)[C@H]1N(C(C)C)C(=O)c1ccccc12	.	.	.	13µM*	.	.
c1cc[n+]2c(c1)-c1cccc[n+]1CC2	21%	.	.	.	0%	.
